Records with an inconclusive call do not appear. Active and inactive are the calls of the source. The calls were made as follows: active = hit-call score of the fitted dose curve at least 0.9, where 1 is the maximum; inconclusive = response in the unintended direction; inactive = score below 0.9.
What follows are molecules tested against Cellular tumor antigen p53 (Homo sapiens) (UniProt P04637) (assay: TOX21_p53_BLA_p4_ratio: Tox21 HCT-116 p53 Agonism Beta-lactamase Assay, Ratio, Phase 4 (AID 2283601)).
Cellular tumor antigen p53 (Homo sapiens), sequence (P04637 whole entry, looked up): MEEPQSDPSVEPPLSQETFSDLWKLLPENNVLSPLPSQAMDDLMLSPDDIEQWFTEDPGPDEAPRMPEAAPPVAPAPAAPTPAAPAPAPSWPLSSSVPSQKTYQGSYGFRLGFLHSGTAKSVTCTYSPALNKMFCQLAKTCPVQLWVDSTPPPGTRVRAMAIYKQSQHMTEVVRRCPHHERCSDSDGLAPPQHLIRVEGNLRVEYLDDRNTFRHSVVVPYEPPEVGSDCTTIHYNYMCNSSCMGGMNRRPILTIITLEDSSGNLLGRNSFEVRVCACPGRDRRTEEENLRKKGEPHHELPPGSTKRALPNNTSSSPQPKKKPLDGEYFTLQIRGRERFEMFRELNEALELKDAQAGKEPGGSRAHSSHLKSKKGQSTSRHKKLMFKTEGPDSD
Summary of the method: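 Signal is the blue/green (460nm/530nm) ratio of cleaved versus uncleaved CCF4-AM substrate, read after 2 h substrate loading. Cells were HCT116 carrying the p53-responsive beta-lactamase reporter, dosed 16 h at 37C, 5% CO2; CellTiter-Glo measured in parallel.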

Row | Structure (SMILES) | outcome
1 | CC(C(=O)O)c1ccc(CC2CCCC2=O)cc1 (stereo not drawn) | inactive
2 | Nc1nc(CC(=O)O)cs1 | inactive
3 | Nc1c(Cl)cc(Cl)cc1Cl | inactive
4 | CCCCOC(=O)C(=O)OCCCC | inactive
5 | CC(CN1c2ccccc2Sc2ccc(S(=O)(=O)N(C)C)cc21)N(C)C (stereo not drawn) | inactive
6 | CCN(CC)CCNC(=O)c1cc(S(C)(=O)=O)ccc1OC | inactive
7 | NC(=O)[C@@H]1C[C@]2(NC(=O)NC2=O)c2cc(F)ccc2O1 | inactive
8 | CN(C)CC[C@@H](c1ccc(Cl)cc1)c1ccccn1 | inactive
9 | CCCCCCCC/C=C\CCCCCCCC(=O)OCCOC(=O)CCCCCCC/C=C\CCCCCCCC | inactive
10 | CN1C(C(=O)Nc2ccccn2)C(=O)c2sc(Cl)cc2S1(=O)=O (stereo not drawn) | inactive
11 | CC(C(=O)O)c1ccc2c(c1)CC(=O)c1ccccc1S2 (stereo not drawn) | inactive
12 | C[C@H]1c2cccc(O)c2C(O)=C2C(=O)[C@]3(O)C(O)=C(C(N)=O)C(=O)[C@@H](N(C)C)[C@@H]3[C@@H](O)[C@@H]21 | inactive
13 | FC(F)(F)c1ccccc1Cl | inactive
14 | COC(=O)N[C@H](C(=O)N[C@@H](Cc1ccccc1)[C@@H](O)CN(Cc1ccc(-c2ccccn2)cc1)NC(=O)[C@@H](NC(=O)OC)C(C)(C)C)C(C)(C)C | inactive
15 | C=CCCCCCCCCCCC | inactive
16 | Cc1ccc(C(=O)Nc2ccc(S(=O)(=O)O)c3cc(S(=O)(=O)O)cc(S(=O)(=O)O)c23)cc1NC(=O)c1cccc(NC(=O)Nc2cccc(C(=O)Nc3cc(C(=O)Nc4ccc(S(=O)(=O)O)c5cc(S(=O)(=O)O)cc(S(=O)(=O)O)c45)ccc3C)c2)c1 | inactive
17 | Cc1cc(NC(=O)C2=C(O)c3ccccc3S(=O)(=O)N2C)no1 | inactive
18 | COc1ccc(-c2cc(=S)ss2)cc1 | inactive
19 | Nc1ccc2cc(S(=O)(=O)O)ccc2c1 | inactive
20 | C=CC(=O)NC(C)C | inactive
21 | NNc1nnc(NN)c2ccccc12 | inactive
22 | O=C(NNCS(=O)(=O)O)c1ccncc1 | inactive
23 | CC(CO)CO | inactive
24 | CCc1ccc(Br)cc1 | inactive
25 | C=CCc1cc(OC)c(O)c(C(=O)NCCO)c1 | inactive
26 | Cc1cccc(C)c1NC(=O)CN1CCCC1 | inactive
27 | C[C@@H](c1ncncc1F)[C@](O)(Cn1cncn1)c1ccc(F)cc1F | inactive
28 | CCCCCCCCCCCc1ccccc1 | inactive

Source: PubChem BioAssay (EPA / NIEHS)
